Experimental data taken from PubChem BioAssay AID1650 (Southern Research Specialized Biocontainment Screening …, 2009).
Results with a measured potency or affinity are listed apart. Calls of active or inactive are those of the source. No rule for the calls is given here.

Test: mammalian cell viability reduction – secondary assay, cytotoxicity control for West Nile virus antiviral project, dose response (AID 1650)
Conditions: Mammalian host cell viability, cytotoxicity counter-screen; series mostly up to 10 µM

Structure (SMILES)	outcome
Cc1c(NC(=O)COC(=O)c2cc(-c3ccc(-c4ccccc4)cc3)nc3ccccc23)c(=O)n(-c2ccccc2)n1C	inactive
COc1ccc(CN2[C@@H](CC(C)=O)c3ccc(/C=C/C(C)=O)cc3S2(=O)=O)cc1	inactive
C/C(=N\Nc1nnc(-c2ccccc2)c(-c2ccccc2)n1)c1cccc([N+](=O)[O-])c1	inactive
Cc1ccc(OCC(O)Cn2c(=N)n(CCN3CCCCC3)c3ccccc32)cc1 (stereo not given)	inactive
Cc1cc(C)nc(S/C=C/C(=O)c2ccccc2F)n1	inactive
Cc1nc([N+](=O)[O-])c(Br)n1CC(=O)c1ccc(Cl)cc1	inactive
CC(=O)N[C@@H](C)C(=O)N1CCC(n2nccc2NC(=O)CCCc2ccccc2)CC1	inactive
O=C(CNc1cccc2ccccc12)N/N=C/c1ccc([N+](=O)[O-])o1	inactive
Cc1ccc(C)c(CN2C(=O)c3ccccc3S(=O)c3ccc(C(=O)NCCCN4CCCC4)cc32)c1 (stereo not given)	inactive
CCOc1ccc2nc(N3CCCC(C(=O)NCCCN4C(C)CCCC4C)C3)sc2c1 (stereo not given)	inactive
CC1CCCC(C)N1CCCNC(=O)c1cc2c(s1)-c1ccccc1OC2 (stereo not given)	inactive
Cc1c(/C=N/NC(=O)C(C)(C)Oc2ccc(Cl)cc2)cnn1C	inactive
O=c1c(-c2ccccc2)c1-c1ccccc1	inactive
CC1CCN(c2nc3ccc(C(=O)NCCCN4CCCCC4)cc3s2)CC1	inactive
CCN(CC)CCCNC(=O)c1sc2nc(-c3ccc(F)cc3)cn2c1C	inactive
O=C(CCN1C(=O)/C(=C/c2ccccc2)SC1=S)NCCc1ccc(O)cc1	inactive
CC1CCN(CCc2nc3cc(NC(=O)COc4ccc(Cl)cc4)ccc3n2C)CC1	inactive
CCOc1ccc2nc(N3CCCC(C(=O)NCCCN4CC(C)CC(C)C4)C3)sc2c1 (stereo not given)	inactive
O=C(c1ccc2c(=O)n(Cc3ccc4c(c3)OCO4)c(=O)[nH]c2c1)N1CCN(c2ccccc2)CC1	inactive
Cc1ccc(C)c(N2CCN(CCCNC(=O)CCC(=O)N3CCOc4ccc(Cl)cc43)CC2)c1	inactive

Structure (SMILES)	outcome
O=C(Nc1ccc2nc3n(c(=O)c2c1)CCCC3)c1cc([N+](=O)[O-])ccc1F	inactive
CN(C)CCCN(C(=O)c1ccc2c(c1)OCCO2)c1nc2ccc(Cl)cc2s1	inactive
CC1CCCN(Cc2c(O)ccc3c(=O)c(-c4nc5ccccc5s4)c(N)oc23)C1 (stereo not given)	inactive
O=C(COC(=O)CN1C(=O)c2ccccc2C1=O)Nc1ccc(S(=O)(=O)N2CCCC2)cc1	inactive
Cc1cncn1CCc1nc2c3ccccc3nc(SCC(=O)Nc3cccc(Cl)c3)n2n1	inactive
CCOc1ccc(/C=C/c2nc(C#N)c(NCCCN(C)C)o2)cc1	inactive
Cc1ccccc1CN(CC(=O)Nc1cccc([N+](=O)[O-])c1)S(=O)(=O)c1ccc(Cl)cc1	inactive
CCOC(=O)c1cnc2ccc(OC)cc2c1Nc1ccc(N2CCN(C)CC2)cc1	inactive
COC(=O)c1c(NC(=O)CCS(=O)(=O)c2ccccc2)sc2c1CCN(C)C2	inactive
CN(C)CCCNC(=S)N1CCN(c2nc(-c3ccccc3)cs2)CC1	inactive
CCN(CC)CCNC(=O)c1ccc(NC(=O)c2cccc(S(=O)(=O)N3c4ccccc4CC3C)c2)cc1 (stereo not given)	inactive
COc1ccc(Cl)cc1NC(=O)c1nnn(CC(=O)Nc2cc(C)cc(C)c2)c1N	inactive
COc1ccc(N2CCN(c3oc(-c4ccc(OC)c(OC)c4)nc3C#N)CC2)cc1	inactive
O=C(NC1CCCC1)C(c1ccncc1)N(Cc1ccccc1)C(=O)c1ccc(-c2ccccc2)[nH]1 (stereo not given)	inactive
O=S(=O)(/C=C/c1ccccc1)Oc1ccccc1	inactive
COc1ccc(C2c3[nH]c4ccccc4c3CCN2C(=O)c2ccccc2C(C)=O)c(F)c1 (stereo not given)	inactive
COCCn1c(SCC(=O)Nc2nnc(C)s2)nnc1-c1ccncc1	inactive
Cc1c(Cc2ccccc2)c(NCCN(C)C)n2c(nc3ccccc32)c1C#N	inactive
Brc1ccc2c(c1)CN1CCCC1=N2	inactive
Nc1nonc1-n1nnc(C(=O)N/N=C/c2ccc(OCc3ccccc3)cc2)c1CNc1ccccc1	inactive
